According to PubChem BioAssay AID1159580 (chemical genetic matrix, 2015):
About 2,000 (36%) of roughly 5,500 compounds were called active. Roughly 18% stayed inconclusive and do not appear here. No stated cut-off is given here; in the data, active means normalized growth mostly below about 0.91 (no sharp cut-off); inconclusive means no clear call, values can overlap the other calls; inactive means mostly above about 0.92. Some of the results follow.

Assay: chemical genetic growth profiling, strain panel (AID 1159580);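 further: tested at 20 µM; growth read once vehicle control cultures reached saturation at 30 °C; 1 = growth at the plate median or of vehicle wells; lower values mean less growth of the strain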
Conditions: S. cerevisiae deletion strains, growth OD

Measured: normalized growth

CC(C)=CCC/C(C)=C/COc1ccc2ccc(=O)oc2c1
inactive: locus YAL021C, strain ccr4, active compounds read low 0.994 | locus YAL026C, strain drs2, active compounds read low 0.999 | locus YAL030W, strain snc1, active compounds read low 0.986 | locus YBL061C, strain skt5, active compounds read low 0.985 | locus YBR009C, strain hhf1, active compounds read low 0.976 | locus YBR023C, strain chs3, active compounds read low 0.982 | locus YBR171W, strain sec66, active compounds read low 0.981 | locus YBR231C, strain swc5, active compounds read low 0.996 | locus YBR279W, strain paf1, active compounds read low 0.99 | locus YCL011C, strain gbp2, active compounds read low 0.978 | locus YCL016C, strain dcc1, active compounds read low 0.988 | locus YCL061C, strain MRC1, active compounds read low 1 | locus YCL069W, strain vba3, active compounds read low 0.985 | locus YCR088W, strain abp1, active compounds read low 0.99 | locus YDL005C, strain med2, active compounds read low 1 | locus YDL040C, strain nat1, active compounds read low 0.986 | locus YDR001C, strain nth1, active compounds read low 0.993 | locus YDR069C, strain doa4, active compounds read low 0.998 | locus YDR137W, strain rgp1, active compounds read low 0.893 | locus YDR159W, strain sac3, active compounds read low 1.01 | locus YDR195W, strain ref2 1.04 | locus YDR297W, strain sur2, active compounds read low 0.984 | locus YDR334W, strain swr1, active compounds read low 0.992 | locus YDR335W, strain msn5, active compounds read low 1 | locus YDR392W, strain spt3, active compounds read low 0.952 | locus YEL003W, strain gim4, active compounds read low 0.997 | locus YEL037C, strain rad23, active compounds read low 0.991 | locus YEL061C, strain CIN8 (second series), active compounds read low 0.993 | locus YER015W, strain faa2, active compounds read low 1 | locus YER016W, strain bim1, active compounds read low 0.986 | locus YER111C, strain swi4, active compounds read low 1 | locus YER155C, strain BEM2 (second series), active compounds read low 0.999 | locus YFR010W, strain ubp6, active compounds read low 1 | locus YGL167C, strain pmr1, active compounds read low 0.985 | locus YGL173C, strain kem1, active compounds read low 0.99 | locus YGL227W, strain vid30, active compounds read low 0.992 | locus YGL240W, strain doc1, active compounds read low 0.999 | locus YGL253W, strain hxk2, active compounds read low 0.994 | locus YHR013C, strain ard1, active compounds read low 0.971 | locus YHR027C, strain rpn1, active compounds read low 0.998 | locus YHR030C, strain SLT2, active compounds read low 0.948 | locus YHR079C, strain IRE1, active compounds read low 0.969 | locus YHR142W, strain chs7, active compounds read low 0.962 | locus YJL092W, strain hpr5, active compounds read low 1 | locus YJL095W, strain BCK1 (second series), active compounds read low 0.987 | locus YJL095W, strain BCK1, active compounds read low 0.937 | locus YJL115W, strain asf1, active compounds read low 1 | locus YJL129C, strain trk1, active compounds read low 0.911 | locus YJL154C, strain vps35, active compounds read low 0.99 | locus YJL164C, strain tpk1, active compounds read low 0.966 | locus YJL166W, strain qcr8, active compounds read low 0.99 | locus YJL187C, strain SWE1, active compounds read low 0.99 | locus YJR066W, strain TOR1, active compounds read low 0.932 | locus YKL160W, strain elf1, active compounds read low 0.976 | locus YKR026C, strain gcn3, active compounds read low 0.99 | locus YKR091W, strain srl3, active compounds read low 0.985 | locus YLL001W, strain dnm1, active compounds read low 1 | locus YLL026W, active compounds read low 0.984 | locus YLL041C, strain sdh2, active compounds read low 0.983 | locus YLR027C, strain aat2, active compounds read low 0.974 | locus YLR113W, strain HOG1, active compounds read low 0.944 | locus YLR221C, strain rsa3, active compounds read low 0.976 | locus YLR258W, strain gsy2, active compounds read low 0.981 | locus YLR262C, strain YPT6 (second series), active compounds read low 0.932 | locus YLR320W, strain mms22, active compounds read low 0.974 | locus YLR342W, strain FKS1, active compounds read low 0.97 | locus YLR357W, strain rsc2, active compounds read low 1.01 | locus YLR370C, strain arc18, active compounds read low 0.999 | locus YLR384C, strain iki3, active compounds read low 0.992 | locus YML120C, strain ndi1, active compounds read low 0.973 | locus YMR058W, strain fet3, active compounds read low 1 | locus YMR125W, strain sto1, active compounds read low 0.996 | locus YMR129W, active compounds read low 0.993 | locus YMR205C, strain PFK2, active compounds read low 0.96 | locus YMR231W, strain pep5, active compounds read low 0.965 | locus YNL071W, strain lat1, active compounds read low 0.965 | locus YNL183C, strain NPR1, active compounds read low 0.912 | locus YNL209W, strain ssb2, active compounds read low 0.983 | locus YNL248C, strain rpa49, active compounds read low 0.981 | locus YNL322C, strain KRE1 (second series), active compounds read low 0.994 | locus YNR049C, strain mso1, active compounds read low 0.996 | locus YOR001W, strain rrp6, active compounds read low 0.989 | locus YOR070C, strain gyp1, active compounds read low 0.983 | locus YOR080W, strain dia2, active compounds read low 0.997 | locus YOR083W, strain WHI5, active compounds read low 0.978 | locus YOR106W, strain vam3, active compounds read low 0.933 | locus YOR231W, strain MKK1, active compounds read low 0.968 | locus YOR265W, strain rbl2, active compounds read low 0.973 | locus YOR270C, strain vph1, active compounds read low 0.896 | locus YOR290C, strain snf2, active compounds read low 0.968 | locus YPL051W, strain arl3, active compounds read low 0.987 | locus YPL078C, strain atp4, active compounds read low 0.983 | locus YPL106C, strain sse1, active compounds read low 1.01 | locus YPL240C, strain hsp82, active compounds read low 0.992 | locus YPL256C, strain CLN2, active compounds read low 0.917
